The values that follow come from PubChem BioAssay (NCATS).

The structures appear in SMILES notation. Records with an inconclusive call do not appear. A number with no mark means an inactive call. The source made the active and inactive calls. Calls follow the shape of the dose curve; as a rule, active = well fitted curve in the direction sought with a large enough effect; inconclusive = small, poorly fitted or top-dose-only effect, or another doubt; inactive = no such curve, though single readings can be large; an effect the other way counts as inactive or inconclusive.

Assay [1] concerns the target Rap guanine nucleotide exchange factor 3 (Homo sapiens) (UniProt O95398). Nature of the assay: Confirmatory qHTS for antagonist of cAMP-regulated guanine nucleotide exchange factor 3 (EPAC1) (AID 1645880). Also: nearly all actives have a fitted effect of over 55% in size. Also: potency is read from the fitted curve at half-maximal effect.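 As to activity, negative = inhibition: plate controls were DMSO only for no effect and full effect of the ATA control for full effect.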 The following applies: EPAC1 Rap1B-BODIPY-GDP exchange, fluorescence; activity, negative = inhibition: at 115 µM (top of the series). The gist of the method: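 Nucleotide exchange uses 100 nM EPAC1, 250 nM RAP1B-BODIPY-GDP and 50 uM GDP, with compounds in a concentration-titration series. After 5 min at room temperature, fluorescence (480 nm ex/540 nm em) is read every 5 min for 30 min. Data are normalized to control ATA and DMSO.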
(In qHTS, concentration-response curves come from the screen itself.)

Assay [2] has the same target. Nature of the assay: Confirmatory qHTS for agonist of cAMP-regulated guanine nucleotide exchange factor 3 (EPAC1) (AID 1645881).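 Also: EPAC1 catalysed release of BODIPY-GDP from Rap1B seen as fluorescence loss; 100% = effect of cAMP agonist control; nearly all actives have a fitted effect of over 75% in size.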
Assay [3] shares this target. The experiment in a line: Counterscreen qHTS for antagonist of cAMP-regulated guanine nucleotide exchange factor 3 (EPAC1) (AID 1645888).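 Also: fluorescence loss as bound BODIPY-GDP is released from Rap1B; % of control where 0% means no effect.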 In outline:
(§1)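 Rap1B-BODIPY-GDP 250 nM + GDP 50 uM; cpds 7-pt, final 9.74 nM–152 uM (activator mode) or from 7.32 nM upwards (inhibitor mode); RT; FI 480/540 nm at 5 and 30 min, then ± cAMP, reread.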

Assay [4] has the same target. Nature of the assay: Counterscreen qHTS for agonist of cAMP-regulated guanine nucleotide exchange factor 3 (EPAC1) (AID 1645889). Also: % of control where 0% means no effect; nearly all actives have a fitted effect of over 40% in size. The gist of the method: as §1
(A counterscreen serves to expose hits that act by an unwanted route or on another target.)

Sequence of Rap guanine nucleotide exchange factor 3 (Homo sapiens) (O95398 whole entry, looked up): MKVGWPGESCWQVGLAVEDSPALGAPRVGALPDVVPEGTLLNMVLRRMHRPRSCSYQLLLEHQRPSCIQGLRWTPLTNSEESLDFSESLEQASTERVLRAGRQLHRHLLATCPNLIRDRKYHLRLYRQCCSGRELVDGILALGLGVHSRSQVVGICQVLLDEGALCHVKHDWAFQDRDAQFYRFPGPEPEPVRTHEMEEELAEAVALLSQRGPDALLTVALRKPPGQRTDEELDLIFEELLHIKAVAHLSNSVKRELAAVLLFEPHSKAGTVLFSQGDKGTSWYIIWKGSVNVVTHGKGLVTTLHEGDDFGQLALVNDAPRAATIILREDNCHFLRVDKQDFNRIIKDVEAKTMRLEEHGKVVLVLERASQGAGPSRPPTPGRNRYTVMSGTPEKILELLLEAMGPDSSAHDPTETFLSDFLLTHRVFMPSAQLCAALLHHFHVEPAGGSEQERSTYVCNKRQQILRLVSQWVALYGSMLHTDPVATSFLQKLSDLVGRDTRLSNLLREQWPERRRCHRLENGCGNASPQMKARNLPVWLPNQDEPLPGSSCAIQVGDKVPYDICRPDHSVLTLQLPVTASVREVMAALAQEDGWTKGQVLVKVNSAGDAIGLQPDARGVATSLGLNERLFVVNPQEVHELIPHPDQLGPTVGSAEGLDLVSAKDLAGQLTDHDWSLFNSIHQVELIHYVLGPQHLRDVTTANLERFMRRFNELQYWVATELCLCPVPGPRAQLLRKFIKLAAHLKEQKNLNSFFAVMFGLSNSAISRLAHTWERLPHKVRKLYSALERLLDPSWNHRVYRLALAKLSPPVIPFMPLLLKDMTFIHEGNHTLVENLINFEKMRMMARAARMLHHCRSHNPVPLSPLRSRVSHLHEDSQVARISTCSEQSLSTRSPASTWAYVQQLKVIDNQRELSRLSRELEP

Consider `CCc1ccc([C@@H]2CC=C(C(=O)O)[C@H](c3ccc(Cl)cc3)N2S(=O)(=O)c2ccc(C)cc2)cc1`, for which, in assay [1], the Potency was 50.1 µM (active). In addition, the Potency entry in assay [2] is “inactive”. In addition, the activity change, negative = inhibition in assay [3] is -9.33% [at 30.8 µM]. Moreover, the activation in assay [4] was 4.76% [at 30.8 µM].

For `COC(=O)c1cn(C(=O)c2ccc(OC)c(OC)c2)c2ccccc12`, the Potency entry in assay [1] and in assay [2] was “inactive” throughout. Also, the activity change, negative = inhibition in assay [3] is -11% [at 30.8 µM].

`O=C(O)c1cnn(-c2nc(-c3ccc(Cl)c(Cl)c3)cs2)c1C(F)(F)F`: the Potency in assay [1] was 75.7 µM (active). Moreover, the Potency result in assay [2], in assay [3] and in assay [4] was “inactive” in each case.

As to `CCCCC[C@@H]1C=C(C(=O)O)[C@H](c2ccc(Cl)c(Cl)c2)N1S(=O)(=O)c1ccc(C)cc1`, the Potency in assay [1] was 30.1 µM (active). Further, the Potency result in assay [2], in assay [3] and in assay [4] was “inactive” in each case.

For `COc1cnc(-c2ccccc2)nc1Sc1ccccc1`, the Potency entry in assay [1], in assay [2] and in assay [3] was “inactive” in each case.

Turning to `COc1ccc(-c2ccc(CCC(=O)O)n2-c2ccc(Cl)cc2C)cc1`, the Potency entry in assay [1], in assay [2], in assay [3] and in assay [4] was “inactive” each time.

For `CCOc1cc(C)c(S(=O)(=O)N2CCCCC2)cc1C`, the Potency entry in assay [1], in assay [2], in assay [3] and in assay [4] was “inactive” throughout.

For `CCn1c(=O)c(C(=O)NNS(=O)(=O)c2ccc(C)cc2)c(O)c2ccccc21`, in assay [1], the Potency is 75.7 µM (active). The Potency entry in assay [2] and in assay [3] was “inactive” in each case.

Take `COc1ccc(S(=O)(=O)Nc2ncccc2C)c2ccccc12`: the Potency result in assay [1], in assay [2], in assay [3] and in assay [4] was “inactive” in each case.

Turning to `CCCCn1nnnc1C(c1cc2ccccc2o1)N1CCN(c2cc(C)nc3ccccc23)CC1` (stereo unspecified), the Potency entry in assay [1], in assay [2] and in assay [3] was “inactive” throughout.

With `CC(=O)O[C@H]1c2ccccc2-c2ccccc2[C@@H]1OC(C)=O`, the Potency result in assay [1] and in assay [2] was “inactive” throughout. Further, in assay [3], the activity change, negative = inhibition is -14.6% [at 30.8 µM]. Also, the activation in assay [4] is 8.91% [at 30.8 µM].

For `COc1ccc(S(=O)(=O)N2CCCC2)c2ccccc12`, the Potency entry in assay [1] and in assay [2] was “inactive” throughout. In assay [3], the activity change, negative = inhibition was -10.4% [at 30.8 µM]. Besides, the activation in assay [4] is 9.58% [at 30.8 µM].

`COc1ccc2cc(S(=O)(=O)N3CCCC3)ccc2c1`: the Potency result in assay [1] and in assay [2] was “inactive” throughout. Besides, in assay [3], the activity change, negative = inhibition is -17.9% [at 30.8 µM]. In addition, the activation in assay [4] is 13.3% [at 30.8 µM].

Regarding `Cc1ccc(C2(c3noc(CN(C)Cc4ccccn4)n3)CCCC2)cc1`, the Potency entry in assay [1] and in assay [2] was “inactive” in each case. Besides, the activity change, negative = inhibition in assay [3] is -21.5% [at 30.8 µM]. Also, in assay [4], the activation is 1.73% [at 30.8 µM].

Consider `Cc1cccc2c1NC(=O)C2(O)N1CCCC(C)C1` (stereo unspecified), for which the Potency entry in assay [1], in assay [2], in assay [3] and in assay [4] was “inactive” throughout.
